The whole screen tested about 200,000 compounds, of which about 860 (0.43%) were called active. The sample holds actives, similar compounds and a random draw of the others, so the mix is not that of the screen. The source holds several records for some structures; these can differ, active in one and inactive in another. Unmarked numbers belong to inactive results. Calls follow the shape of the dose curve; as a rule, active = well fitted inhibition curve with a large enough effect; inconclusive = small, poorly fitted or top-dose-only effect; inactive = flat fitted curve, though single readings scatter.

From PubChem BioAssay AID1478 (National Center for Advancing Translational Sciences (NCATS), 2009) come the findings set out here.
Potency is read from the fitted curve at half-maximal effect.

Chain of Cruzipain (Trypanosoma cruzi) (P25779 123-467 limits assumed): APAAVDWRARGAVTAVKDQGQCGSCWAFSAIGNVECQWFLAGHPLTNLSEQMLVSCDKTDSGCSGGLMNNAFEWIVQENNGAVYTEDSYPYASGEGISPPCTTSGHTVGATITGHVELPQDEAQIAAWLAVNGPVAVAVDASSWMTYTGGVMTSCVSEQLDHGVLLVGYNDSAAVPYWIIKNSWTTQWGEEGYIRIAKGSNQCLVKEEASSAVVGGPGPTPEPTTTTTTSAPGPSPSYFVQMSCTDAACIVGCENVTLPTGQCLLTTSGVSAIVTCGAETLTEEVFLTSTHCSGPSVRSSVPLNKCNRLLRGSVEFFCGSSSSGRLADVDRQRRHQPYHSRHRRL

The target in this assay is Cruzipain (Trypanosoma cruzi) (UniProt P25779). The assay can be described thus: qHTS Assay for Promiscuous and Specific Inhibitors of Cruzain (with detergent). Also: nearly all actives have a fitted effect of over 40% in size. As to conditions: purified cruzain, Z-FR-AMC fluorescence, 0.01% Triton. On the procedure:
Cruzain (3.4.22.51) is a cysteine protease from the tropical parasite Trypanosoma cruzi. Dual qHTS experiment was performed against the NCGC compound collection in order to 1) identify novel inhibitors of the enzyme and 2) profile the compound collection for promiscuous inhibitors operating via colloidal aggregation (by performing detergent-free and detergent-containing comparison screens). Cruzain was assayed by the use of fluorogenic coumarin-based substrate Z-FR-AMC: proteolytic cleavage releases AMC, whose fluorescence is measured at 360 nm excitation and 450 nm emission. Purified cruzain was supplied by the labs of Prof. James McKerrow and Brian Shoichet, UC San Francisco.
This assay had 0.01% Triton X-100 concentration. See also releated assay "qHTS Assay for Promiscuous and Specific Inhibitors of Cruzain (without detergent)" with 0.00005% Triton X-100.
See following references for additional details:
Assay Provider: Shoichet, Brian; University of California, San Fancisco
Screening Center PI: Austin, C.P.
Screening Center: NIH Chemical Genomics Center [NCGC]
Buffer: 100 mM Sodium Acetate, pH 5.5, 5 mM DTT, Triton X-100 concentration: 0.01%.
Buffer in columns 3 and 4 as negative control (no enzyme).
Substrate solution: 2 uM final concentration of Z-FR-AMC (catalog number I-1160, Bachem) dispensed throughout the plate.
Enzyme: 1.5 nM Cruzain final concentration in columns 1, 2, 5-48. Column 1 is neutral (100% activity). Column 2 contained titration of covalent inhibitor K11777, starting concentration 1 mM, then 1:2 dilution in duplicate).
Three uL of enzyme or buffer were dispensed to 1536-well Greiner black solid bottom plates. Compounds and controls (23 nL) were transferred via Kalypsys PinTool. The plates were incubated for 15 min at room temperature, and then 1 uL of substrate solution was added to start the reaction. The plates were immediately transferred to and read 4 times every 30 seconds for 2 min on ViewLux High-throughput CCD imager (Perkin-Elmer) using 360 nm excitation and 450 nm emission fluorescence protocol. The fluorescence intensity difference between the third and the first time points (time lapse of 60 seconds) was used to compute reaction progress.
(In qHTS, concentration-response curves come from the screen itself.)
`COc1ccc(N2C(=O)CSC23C(=O)N(Cc2cccc(F)c2)c2ccccc23)cc1Cl` (stereo not drawn): the max response, negative = inhibition is -6.49%. On the same count and under the same terms, the result for `CC(C)c1ccc(NC(=O)Cn2nnc(C(=O)NCCc3ccccc3)c2N)cc1` reads 0.0037%.

On to `CCOc1ccc(C(NC(=O)c2cc(OC)c(OC)c(OC)c2)c2cc(Cl)c3cccnc3c2O)cc1` (stereo not drawn), for which the max response, negative = inhibition is 1.88%.

Take `CCc1ccccc1NC(=O)c1cnn(-c2ccc(F)cc2)c1C1CCNCC1`: the max response, negative = inhibition was -1.82%. On the same count and under the same terms, to `CC(C)c1ccc(NC(=O)C2CCN(c3nc(-c4ccc(C(C)C)cc4)no3)CC2)cc1` belongs 0.837%. Take `Cc1cccc(C(=O)NCCc2nc3ccccc3n2Cc2ccccc2Cl)c1`: the Potency is 8.91 µM (active). `CCC(=O)NCCc1nc2ccccc2n1CC`: the max response, negative = inhibition is 4.89%. Same read-out and setting: to `COc1ccc(Cl)cc1NC(=O)Cn1c(=O)c2ccccc2n2nncc12` belongs -4.81%; to `CC(=O)c1c(O)c(C)c(O)c(Cc2c(O)c3c(c(C(=O)/C=C/c4ccccc4)c2O)OC(C)(C)C=C3)c1O`, -22.4%; to `Cc1ccccc1CN1CCC(CNC(=O)c2c(C)oc3ncnc(N4CCCCC4)c23)CC1`, 1.4%.

With `CCOC(=O)N1CCN(C(=O)c2cc3c(ccc4ccccc43)oc2=O)CC1`, the max response, negative = inhibition was -4.28%. Still for that read-out and setting: to `O=C1CCCc2cc(S(=O)(=O)N3CCCC(C(=O)NCc4ccccc4)C3)ccc2N1` (stereo not drawn) belongs -1.43%.

Turning to `Clc1ccccc1-c1cc(NCCN2CCOCC2)ncn1`, the max response, negative = inhibition was 0.682%. `Cc1cc(C)cc(NS(=O)(=O)c2ccc(-c3cc(C)no3)s2)c1`: the max response, negative = inhibition was -11.1%.

For the compound `Cc1ccc(-c2c3c(=O)n(C)c(=O)n(C)c3cn2-n2cnnc2)cc1`, the Potency was 10 µM (active).

As to `CSc1nn(Cc2cccc(C)c2)c(N)c1S(=O)(=O)c1ccccc1`, the max response, negative = inhibition was -5.62%. On the same count and under the same terms, the result for `O=C(CCn1c(=S)[nH]c2ccccc2c1=O)NCCCN1CCCC1=O` reads 0.249%. Regarding `CC(=O)c1ccc2c(ccc3ccccc32)c1`, the max response, negative = inhibition is -9.87%.

Consider `COc1ccc(C(=O)N2CC3(C)CC2CC(C)(C)C3)cc1OC` (stereo not drawn), for which the max response, negative = inhibition was -2.5%.

For the compound `COc1ccc(NC(=O)CSc2nnc(-c3nnn(-c4ccc(F)cc4)c3C)o2)cc1`, the max response, negative = inhibition was -0.381%.

Regarding `Cn1c(C(=O)NCCN2CCc3ccccc3C2)cc2c(=O)[nH]c3ccccc3c21`, the Potency was 15.8 µM (active). `COC(=O)c1ccc(Cn2c(SCC(=O)N(C)c3ccccc3)nc3ccccc32)cc1`: the max response, negative = inhibition is -5.82%. Still for that read-out and setting: to `CNc1ccc(-c2nc(-c3ccco3)no2)cc1[N+](=O)[O-]` belongs -3.84%. Turning to `Nc1nc(SCc2ccccc2Cl)n[nH]1`, the max response, negative = inhibition was 1.94%. The same measure, in the same setting: to `O=C(CC1N=C2c3ccccc3N=C(SCc3ccc(F)cc3)N2C1=O)NCc1cccs1` (stereo not drawn) belongs -4.42%. `CC(=O)c1ccc(S(=O)(=O)N2CCC(Oc3ccc(-n4cnnn4)cc3)CC2)cc1`: the max response, negative = inhibition is 0.367%. For the compound `COc1cc(NC(=O)CSc2nc3nc(C)c(Cc4ccc(C)cc4)c(C)n3n2)cc(OC)c1OC`, the max response, negative = inhibition is -4.19%.

On to `COc1cc(NC(=S)NCCSc2ccc(C)cc2)cc(OC)c1`, for which the Potency is 2 µM (active). For the compound `COc1cc(OC)c(NC(=O)c2cnc(N3CCCC3)nc2C)cc1Cl`, the max response, negative = inhibition is -6.84%.

`CC(C)(C)c1ccc(C(=O)Nc2ccc3c(c2)CCCN3C(=O)c2cccs2)cc1`: the max response, negative = inhibition was -4.1%.

Consider `CCc1ccc(-c2cc(C(=O)NCc3ccco3)c3ccccc3n2)s1`, for which the Potency was 22.4 µM (active). For the compound `CC(=O)Nc1ccc(NC(=O)C2CCCN(S(=O)(=O)c3ccc4c(c3)CCCC(=O)N4)C2)cc1` (stereo not drawn), the max response, negative = inhibition was -1.66%. As to `Oc1c(Cl)cc(Cl)c(Cl)c1Cc1c(O)c(Cl)cc(Cl)c1Cl`, the Potency is 25.1 µM (active) and the max response, negative = inhibition was -22.8%.

On to `Cc1ccc(NC(=O)CSc2nnc3[nH]c(=O)cc(C)n23)cc1Cl`, for which the max response, negative = inhibition was -1.01%. The same measure, in the same setting: the result for `Cc1c(C(=O)N(C)C)sc2c1c(=O)n(-c1ccc(F)cc1)c(=O)n2CC(=O)N(C)c1ccccc1` reads 1.44%; that for `COC(=O)Cc1nc2ccccc2[nH]1`, 8.1%; that for `CCOc1ccc(N2CC(C)Cn3c2nc2c3c(=O)n(Cc3c(F)cccc3Cl)c(=O)n2C)cc1` (stereo not drawn), -3.27%. Take `CCc1ccc(NC(=O)c2cnc3c(-c4ccccc4)c(C)nn3c2C)cc1`: the max response, negative = inhibition was -6.46%. As to `CC(C)C[C@H](NC(=O)[C@@H]1O[C@H]1C(=O)O)C(=O)NCCCCN=C(N)N`, the Potency is 0.0562 µM (active). With `CCN(c1ncnc2c1cnn2-c1ccc(C)cc1)C1CCCCC1`, the max response, negative = inhibition was 1.62%. In the case of `COc1cc(OC)c(NC(=O)c2cc(S(=O)(=O)N3CCCC3)cn2C)cc1Cl`, the max response, negative = inhibition was -0.944%. Turning to `CCOc1cccc(C(=O)Nc2nnc(S(=O)(=O)N(C)c3ccc(C)cc3)s2)c1`, the max response, negative = inhibition was -2.64%. Same read-out and setting: the result for `Clc1ccc(-c2nnc(SCc3nc4ccccc4s3)o2)cc1` reads -2.22%; that for `CC(=O)Nc1cc(C(=O)NCc2ccc(F)cc2Cl)ccc1Sc1ccc(Cl)cc1`, 1.77%. Same read-out and setting: the result for `CCc1ccc(N(CC)C(=O)CCn2cnc3onc(-c4ccc(F)cc4)c3c2=O)cc1` reads -2.73%; that for `COc1ccc(Cn2c(=O)c3oc4ccccc4c3n(CC(=O)Nc3ccc(F)cc3F)c2=O)cc1`, -0.479%; that for `CCCCCn1c(CCCNC(=O)c2ccccc2OC)nc2ccccc21`, -1.13%. Consider `O=c1cc2nc(-c3ccccc3)nc(SCCOc3ccc(Cl)cc3)n2[nH]1`, for which the max response, negative = inhibition is 0.045%.

Consider `O=C1CCCN1CCCNc1ncnc2c1[nH]c1ccccc12`, for which the Potency is 15.8 µM (active).

As to `COc1ccc(-c2noc(-c3ccc(N4CCN(c5ccccc5)CC4)c([N+](=O)[O-])c3)n2)cc1OC`, the max response, negative = inhibition is -4.6%.

With `Cc1oc2ccc(O)c(CN3CCCCC3)c2c1C(=O)Nc1cccc(C(F)(F)F)c1`, the max response, negative = inhibition was -4.76%. Still for that read-out and setting: the result for `O=C(CSc1ncc(S(=O)(=O)c2ccc(Br)cc2)c(=O)[nH]1)Nc1ccc2c(c1)OCCO2` reads -23.7%. In the case of `Cc1ccc(F)c(NC(=O)CCc2ccccc2)c1`, the max response, negative = inhibition is 2.16%. With `CC(=O)NC1=NN(C(C)=O)C(C)(c2ccc(Cl)s2)S1` (stereo not drawn), the Potency was 28.2 µM (active).

Consider `COC(=O)c1scc(-c2ccc(C)cc2)c1S(=O)(=O)Nc1cc(Cl)c(OC)cc1OC`, for which the max response, negative = inhibition was -7.07%. Still for that read-out and setting: to `CCCNC(=O)c1ccc2c(c1)ncn2-c1ccc(C)cc1C` belongs 0.948%. Same read-out and setting: to `Clc1ccccc1SCc1nc2ccccc2[nH]1` belongs -1.73%; to `Cc1ccc(Cn2c(CNC(=O)Cc3cccc(C)c3)nc3cccnc32)cc1`, -1.98%; to `O=C(NCc1ccco1)c1cc(-c2cccnc2)nc2ccc(Cl)cc12`, -13.8%.

For `CCOc1ccc(CNC(=O)C2CCCN(c3nnc(C)c4c(C)n(-c5ccccc5)nc34)C2)cc1` (stereo not drawn), the max response, negative = inhibition is -6.21%. Same read-out and setting: the result for `CCOC(=O)c1cccc(NC(=O)c2cc(CN3CCCC3)on2)c1` reads -1.68%; that for `Cc1cccc(N2CCN(C(=O)CCn3c(=O)c4cccn4c4cccnc43)CC2C)c1` (stereo not drawn), -4.9%. Still for that read-out and setting: to `NC(=S)N/N=C/c1coc2cc(Cl)ccc2c1=O` belongs -8.88%. Consider `N#Cc1nc(N)nc(N(c2ccccc2)c2ccccc2)n1`, for which the Potency is 2.24 µM (active). In the case of `O=C(Nc1ccc(Br)cc1)c1ccc(Br)c(S(=O)(=O)NCc2ccccc2)c1`, the max response, negative = inhibition is -3.54%. For the compound `CCOc1ccc(CNC(=O)c2cc(=O)[nH]c3ccc(S(=O)(=O)N4CCCCC4)cc23)cc1`, the max response, negative = inhibition is 0.425%. Same read-out and setting: the result for `CCOc1ccc(NC(=O)c2cc3c(=O)n(Cc4cccs4)ccc3nc2C)cc1` reads -4.36%; that for `Cc1ccccc1OCc1nc2c3cnn(-c4ccccc4F)c3ncn2n1`, -0.812%.

Take `Fc1ccc(-c2nc(Nc3cccc(Cl)c3)nc3c2COc2ccccc2-3)cc1`: the max response, negative = inhibition was -3.92%.

As to `Cc1ccccc1OCC(=O)NCC(=O)OCC(=O)c1ccc2ccccc2c1`, the Potency is 5.01 µM (active). Consider `O=C(CSc1n[nH]c(-c2ccccc2)n1)N1CCCCC1`, for which the max response, negative = inhibition is 2.8%. Regarding `COC(=O)c1sccc1S(=O)(=O)N(CC(=O)Nc1ccc(C)c(F)c1)c1ccc(C)c(C)c1`, the max response, negative = inhibition is -3.08%. Turning to `Cc1ccc(C(=O)COC(=O)C(Cc2c[nH]c3ccccc23)NC(=O)c2ccc(Br)cc2)cc1` (stereo not drawn), the max response, negative = inhibition was -0.996%.

For `O=C(NCc1ccccn1)c1ccc2nc(-c3ccco3)c(-c3ccco3)nc2c1`, the Potency is 22.4 µM (active). Turning to `COc1cc(OC)cc(C(=O)Nc2cc3nn(-c4ccccc4)nc3cc2Cl)c1`, the max response, negative = inhibition was 6.82%.

As to `COc1ccccc1CNC(=O)c1ccc(CS(=O)c2ccccc2Cl)o1` (stereo not drawn), the max response, negative = inhibition is -8.94%.

Turning to `Cc1ccc(SCCC(=O)OCC(=O)Nc2ncc(Cl)cc2Cl)cc1`, the Potency was 25.1 µM (active). Turning to `CCc1ccccc1NC(=O)Cc1ccc(NC(=O)N2CCCCc3ccccc32)cc1`, the max response, negative = inhibition is -5.61%. For the compound `CCOC(=O)C1CCN(C(c2ccc(F)cc2)c2sc3nc(-c4ccco4)nn3c2O)CC1` (stereo not drawn), the max response, negative = inhibition was -3.73%.

In the case of `O=C(Nc1cc(C(F)(F)F)ccc1Cl)c1nc2ccccc2nc1N1CCCCC1`, the max response, negative = inhibition is 2.61%. Turning to `CC(=O)CCC(=O)c1ccc2ccccc2c1`, the max response, negative = inhibition was -3%. With `O=C(CCOc1ccccc1)N(Cc1cccnc1)c1nc2ccc(Cl)cc2s1`, the max response, negative = inhibition is -5.3%. The same measure, in the same setting: to `O=C(NCCN1CCN(Cc2ccccc2)CC1)c1cc2c(=O)[nH]c3ccccc3c2s1` belongs -12.6%. Turning to `Cc1ccc(S(=O)(=O)c2c(Nc3cccc(Cl)c3)sc(C(=O)c3ccc4c(c3)OCO4)c2N)cc1`, the max response, negative = inhibition was -3.98%. Consider `CCOc1ccc(CNC(=O)c2cc(-c3ccc(Cl)s3)nc3ccccc23)cc1`, for which the max response, negative = inhibition was -0.709%. The same measure, in the same setting: to `CCOC(=O)c1ccc(-n2c(CCC(=O)O)ccc2-c2ccccc2)cc1` belongs -12%. Regarding `Cc1nn(C(C)C(=O)NCCc2ccccc2)c(=O)c2c1sc1ccccc12` (stereo not drawn), the max response, negative = inhibition is -6.56%.
